Assay results as given in the supplement of paper PMC11732987, “Enantioselective OTUD7B fragment discovery through chemoproteomics screening and high-throughput optimisation” (Communications Chemistry, 2025).

Tests used:
Assay in all cases: log2 ratio of Biotin-Ahx-Ub-VS probe labelling (compound/DMSO); higher = less target engagement, active = hit call of the paper (q ≤ 0.05, log2 ratio ≤ -1)
Conditions in all cases: treatment time: 3 h
[1] = compound: CCC1N(CCc2sccc12)C(=O)CCl
Method in brief: (§1)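 DUBs in HEK293T lysate were labelled with Biotin-Ahx-Ub-VS (0.5 µM final, 1 h) after a 3 h treatment with compound at 50 or 200 µM or with DMSO, done in triplicate on 495 µg of lysate per sample. NeutrAvidin-enriched proteins were digested with LysC and trypsin and run by diaPASEF LC-MS/MS. Median-normalised label-free quantities gave average base-two log ratios of compound to DMSO by unpaired t-test, restricted to proteins with at least 2 unique peptides.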

[2] = compound: CN1c2ccccc2C(CS1(=O)=O)NC(=O)CCl
Method in brief: as §1

[3] = compound: Cl.ClCC(=O)N1CCc2ncncc2C1
Method in brief: as §1

[4] = compound: Cl.Cn1ncc2C(CCCc12)NC(=O)CCl
Method in brief: as §1

[5] = compound: ClCC(=O)NC1CCOc2ccccc12
Method in brief: as §1

[6] = compound: ClCC(=O)NC1CCCc2ccccc12
Method in brief: (§2)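 Spectronaut label-free, global-median-normalised protein quantities underlie these values, which are average ratios of compound to vehicle from an unpaired t-test. They are reported as log2 and include only proteins identified by two or more unique peptides. Samples of HEK293T lysate (495 µg) were treated in triplicate with a compound concentration series or vehicle for 3 h, then labelled with Biotin-Ahx-Ub-VS at 0.5 µM final for 1 h before NeutrAvidin enrichment, LysC and trypsin digestion, and diaPASEF LC-MS/MS.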

[7] = compound: ClCC(=O)N[C@@H]1CCCc2ccccc12
Method in brief: as §2

[8] = compound: ClCC(=O)N[C@H]1CCCc2ccccc12
Method in brief: as §2

[9] = compound: CCC1N(CCc2cc(OC)c(Cl)cc12)C(=O)CCl
Method in brief: as §1

[10] = compound: CCCC1N(CCc2cc(OC)c(OC)cc12)C(=O)CCl
Method in brief: as §1

[11] = compound: CN(Cc1cccc(Br)c1)C(=O)CCl
Method in brief: as §1

[12] = compound: CN(Cc1cccc(OCc2ccccc2C)c1)C(=O)CCl
Method in brief: as §1

[13] = compound: CN(Cc1ccccc1)C(=O)CCl
Method in brief: as §1

[14] = compound: COc1ccc(CN(C)C(=O)CCl)cc1
Method in brief: as §1

[15] = compound: COc1cccc(CN(CCCc2ccccc2)C(=O)CCl)c1
Method in brief: as §1

[16] = compound: ClCC(=O)N1CCc2cc(Cl)c(Cl)cc2C1
Method in brief: as §1

[17] = compound: ClCC(=O)N1CCc2nc(ncc2C1)-c1ccccc1
Method in brief: as §1

[18] = compound: ClCC(=O)N1CCc2nocc2C1
Method in brief: as §1

[19] = compound: ClCC(=O)N1CCc2scc(Br)c2C1
Method in brief: as §1

[20] = compound: ClCC(=O)NC(C1CCCC1)c1cccs1
Method in brief: as §1

Measured: log2 ratio of Biotin-Ahx-Ub-VS probe labelling

COPS5 (UniProt Q92905)
Chain of UniProt Q92905 (Q92905 whole entry, looked up): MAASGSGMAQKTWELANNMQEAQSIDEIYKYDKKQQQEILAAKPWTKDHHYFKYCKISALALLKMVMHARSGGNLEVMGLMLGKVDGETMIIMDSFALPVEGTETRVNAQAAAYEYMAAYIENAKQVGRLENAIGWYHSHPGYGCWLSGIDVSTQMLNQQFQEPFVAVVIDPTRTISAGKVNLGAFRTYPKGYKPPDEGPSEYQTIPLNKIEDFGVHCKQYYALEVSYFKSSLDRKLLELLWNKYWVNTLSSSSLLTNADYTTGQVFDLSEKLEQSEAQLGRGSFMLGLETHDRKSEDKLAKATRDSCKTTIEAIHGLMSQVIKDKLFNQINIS
inactive: [1]; compound concentration: 50uM -0.164 | [1]; compound concentration: 200uM 0.0997 | [2]; compound concentration: 50uM -0.182 | [2]; compound concentration: 200uM 0.168 | [3]; compound concentration: 50uM -0.296 | [3]; compound concentration: 200uM -0.179 | [4]; compound concentration: 50uM -0.177 | [4]; compound concentration: 200uM -0.131 | [5]; compound concentration: 50uM 0.175 | [5]; compound concentration: 200uM -0.0253 | [6]; compound concentration: 0.78uM 0.0364 | [6]; compound concentration: 1.56uM -0.0289 | [6]; compound concentration: 3.13uM -0.0264 | [6]; compound concentration: 6.25uM 0.0604 | [6]; compound concentration: 12.5uM -0.134 | [6]; compound concentration: 25uM -0.0881 | [6]; compound concentration: 50uM -0.183 | [6]; compound concentration: 100uM -0.315 | [6]; compound concentration: 200uM -0.041 | [7]; compound concentration: 0.78uM -0.237 | [7]; compound concentration: 1.56uM -0.152 | [7]; compound concentration: 3.13uM -0.15 | [7]; compound concentration: 6.25uM 0.209 | [7]; compound concentration: 12.5uM -0.0611 | [7]; compound concentration: 25uM -0.26 | [7]; compound concentration: 50uM -0.29 | [7]; compound concentration: 100uM -0.155 | [7]; compound concentration: 200uM 0.052 | [8]; compound concentration: 0.78uM -0.209 | [8]; compound concentration: 1.56uM 0.0351 | [8]; compound concentration: 3.13uM -0.059 | [8]; compound concentration: 6.25uM -0.0717 | [8]; compound concentration: 12.5uM 0.171 | [8]; compound concentration: 25uM 0.148 | [8]; compound concentration: 50uM -0.0575 | [8]; compound concentration: 100uM 0.0499 | [8]; compound concentration: 200uM -0.0918 | [9]; compound concentration: 50uM 0.0938 | [9]; compound concentration: 200uM 0.311 | [10]; compound concentration: 50uM -0.111 | [10]; compound concentration: 200uM 0.0826 | [11]; compound concentration: 50uM 0.118 | [11]; compound concentration: 200uM -0.11 | [12]; compound concentration: 50uM -0.375 | [12]; compound concentration: 200uM -0.104 | [13]; compound concentration: 50uM -0.103 | [13]; compound concentration: 200uM 0.0593 | [14]; compound concentration: 50uM 0.00458 | [14]; compound concentration: 200uM -0.13 | [15]; compound concentration: 50uM -0.0338 | [15]; compound concentration: 200uM -0.0977 | [16]; compound concentration: 50uM -0.307 | [16]; compound concentration: 200uM -0.222 | [17]; compound concentration: 50uM -0.406 | [17]; compound concentration: 200uM 0.395 | [18]; compound concentration: 50uM -0.35 | [18]; compound concentration: 200uM 0.152 | [19]; compound concentration: 50uM -0.23 | [19]; compound concentration: 200uM -0.704 | [20]; compound concentration: 50uM 0.21 | [20]; compound concentration: 200uM -0.0541
